AmpC no deterg: qHTS Inhibitors of AmpC Beta-Lactamase (assay without detergent). AmpC nitrocefin hydrolysis, absorbance 480 nm, 0.0001% Triton. Potency, µM (titrated, usually from 57.1 µM), for inactives: at the highest dose activity change, negative = inhibition, most hits filed as inhibitors. actives 0.52% (n = 330,000);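 also: potency is read from the fitted curve at half-maximal effect; plate controls were no compound for no effect and no enzyme for full effect; nearly all actives have a fitted effect of over 20% in size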
Target sequence (P00811 whole entry, looked up): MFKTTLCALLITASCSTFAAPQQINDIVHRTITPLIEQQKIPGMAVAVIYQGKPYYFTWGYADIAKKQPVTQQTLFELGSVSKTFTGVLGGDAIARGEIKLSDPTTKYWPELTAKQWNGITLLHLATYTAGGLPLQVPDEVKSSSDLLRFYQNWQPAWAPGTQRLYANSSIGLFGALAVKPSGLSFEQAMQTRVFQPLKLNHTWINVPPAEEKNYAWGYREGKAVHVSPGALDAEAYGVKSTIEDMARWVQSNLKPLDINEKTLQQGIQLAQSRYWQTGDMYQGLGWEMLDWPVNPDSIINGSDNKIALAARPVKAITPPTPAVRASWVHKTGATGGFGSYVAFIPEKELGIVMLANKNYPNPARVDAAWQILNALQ
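20 mM phosphate pH 7.0 + 0.01% (detergent screen) or 0.0001% Triton X-100; 5.3 nM AmpC reagent; cpd preinc 15 min RT; nitrocefin (800 uM stock) to start; A480 q20 s × 4 min; Activity was normalised to no-enzyme and no-compound control wells.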
FMDV antiviral: High Throughput Screening for Foot and Mouth Disease Virus Antivirals; FMDV antiviral cell-based qHTS; Potency, µM (series often up to 57.9 µM), for the others: at the highest dose activity change, negative = inhibition, hits mostly inhibitors; actives 1.2% (n = 410,000); AID 1159524, 2015; calls by dose curve; tested in HEK293T cells; also: read-out not given here; potency is read from the fitted curve at half-maximal effect; nearly all actives have a fitted effect of over 45% in size
AmpC detergent: qHTS Inhibitors of AmpC Beta-Lactamase (assay with detergent) | Potency, µM (titrated, usually from 114 µM), inactives show at the highest dose activity change, negative = inhibition, actives largely listed as inhibitors | AID 485294, 2010 | actives 0.041% (n = 370,000) | AmpC hydrolysis of nitrocefin, absorbance 480 nm, 0.01% Triton | P00811;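 also: potency is read from the fitted curve at half-maximal effect; 0% = no-compound wells and -100% = no-enzyme wells; nearly all actives have a fitted effect of over 25% in size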
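20 mM phosphate pH 7.0 + 0.01% (detergent screen) or 0.0001% Triton X-100; 5.3 nM AmpC reagent; cpd preinc 15 min RT; nitrocefin (800 uM stock) to start; A480 q20 s × 4 min; Activity was normalised to no-enzyme and no-compound control wells.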
HCMV antiviral: qHTS Assay for inhibitors of the human cytomegalovirus (HCMV); HFF cells, HCMV-luciferase reporter, 72 h; active compounds read low; activity change, negative = inhibition, % at 57.5 µM; actives 4.5% (n = 410,000); AID 1259415, 2018; in the data active = activity change below about -60%; inconclusive = no clear call, values can overlap the other calls; inactive = above about -39%
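After 16 h attachment at 37C, HFF cells received test compound and HCMV-luciferase (1 PFU/cell); reporter luminescence read 72 h later, data normalized against buffer-only and known inhibitor Salinomycin.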
HCV inh: qHTS Assay for Inhibitors of Hepatitis C Virus (HCV); Huh7.5.1 HCVcc-Cre infection, luciferase reporter, 44 h; Potency, µM (series often up to 41.8 µM), without a hit: at the highest dose activity change, negative = inhibition, most hits filed as inhibitors; actives 3.4% (n = 340,000); also: potency is read from the fitted curve at half-maximal effect
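Cells seeded at 1,000/well and cultured 4 h, then compounds added followed by HCVcc-Cre virus (~0.5 moi). After 44 h further culture, luciferase substrate was added, plates held 15 min at room temperature, and luminescence read for 15 sec.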
Active calls of the source: *; ? = inconclusive; . = no result given. A selection: hits, their analogues and other compounds. The true share with any hit is near 7.3%. Unless noted, calls follow the shape of the dose curve; as a rule, active = well fitted curve in the direction sought with a large enough effect; inconclusive = small, poorly fitted or top-dose-only effect, or another doubt; inactive = no such curve, though single readings can be large; an effect the other way counts as inactive or inconclusive. Unless noted, % is scaled to controls: 0 for no effect and ±100 for the full control effect.

SMILES | AmpC no deterg | FMDV antiviral | AmpC detergent | HCMV antiviral | HCV inh
CCOC(=O)N1CCC(NC(=O)c2ccc3c(c2)N(Cc2ccc(F)cc2)CCS3)CC1 | ? | ? | 2% | -25 | 18µM*
COc1ccc(-c2ccnc(-n3ncc(C(=O)NC(C)(C)CO)c3C3CC3)n2)cc1F | . | 43% | . | . | .
COc1cc(C(=O)N/N=C(\c2ccccc2)c2ccccn2)cc(OC)c1OC | -11% | 40µM* | 9% | -102* | ?
COC(=O)C1=C(c2cccc(OCc3ccccc3)c2)C[C@@H]2CC[C@H]1N2C(=O)NCc1cccc(OC)c1 | -5% | -16% | 0% | -26 | ?
CC(NC(=O)c1cc2sccc2n1Cc1ccc(F)cc1)c1ccccc1 (stereo not drawn) | . | 0% | 14% | -85* | .
CCC[C@H](/C=C/C(=O)OCC)NC(=O)C(F)(F)F | . | . | . | -8 | .
COc1ccc(C(=O)OCC(O)COC(=O)c2ccc(OC)cc2)cc1 | . | 1% | . | 55 | -6%
CCCCCCCCC[n+]1cccc2c3ccccc3ccc21 | 69% | 0% | 0% | . | 4.5µM*
Cc1ccc2cc(NC(=O)c3ccccc3C)ccc2n1 | -33% | 35% | -1% | -100* | -5%
O=C(c1ccc(Br)cc1)C(CN1CCOCC1)c1ccccc1 (stereo not drawn) | -26% | 18µM* | -5% | -2 | 1%
CC(=O)c1cn(CC(=O)Nc2ccccc2C)c2ccccc12 | 8% | ? | -11% | -68* | ?
CC(C)=NOc1cc(NC(=O)CCl)cc([N+](=O)[O-])c1 | -27% | 7.9µM* | -7% | -83* | 25µM*
COc1ccc(N(Cc2cccs2)C(=O)c2ccc(OCC(C)C)cc2)cc1 | . | 8% | -6% | 18 | .
N#Cc1c(-c2ccccc2)cc(-c2ccccc2)nc1SCCC(=O)O | -30% | -3% | ? | -23 | 11%
CCOc1cc(CNc2ccc3c(c2)OCCO3)cc(Br)c1OCC | -15% | 32µM* | 0% | -86* | 2µM*
C=CC[C@@H](CC(=O)N(CCO)Cc1ccccc1)C(=O)N[C@@H](C)COC(=O)[C@@H](CC=C)Cc1ccc(F)cc1 | 248% | ? | . | -12 | ?
COc1ccc(-c2nc3scc(CCNS(=O)(=O)c4ccc(Oc5ccccc5)cc4)n3n2)cc1OC | . | 11% | 4% | -72* | .
Cc1cnn(C(=O)c2cc(-c3ccccc3)nc3ccccc23)c1 | -8% | 22% | 4% | 36 | 12%
CCOc1ccc(NC(=O)N(Cc2ccc(C)cc2)Cc2ccccn2)cc1 | 1% | -10% | -3% | -12 | 0%
NC(=O)c1c(NC(=O)c2ccncc2)sc2c1CCCC2 | 29% | 18% | 5% | 10 | 13µM*
COc1ccc2oc(-c3ccc(NC(=O)c4ccc(Cl)cc4Cl)cc3)nc2c1 | . | ? | 12% | ? | .
CC(C)C(NC(=O)Cc1ccccc1)C(=O)N1CCN(c2cccc(Cl)c2)CC1 (stereo not drawn) | 22% | ? | 8% | -101* | 11µM*
CCCOc1ccccc1C(=O)N1CCCCC1CCN1CCCCC1 (stereo not drawn) | . | 3% | 18% | -70* | .
O=C1/C(=C\c2ccccc2)C[C@@]2(O)[C@H]3Cc4ccc(O)c5c4[C@@]2(CCN3CC2CC2)[C@H]1O5 | . | 10µM* | . | . | .
Cc1nn(Cc2ccccc2Cl)c(Cl)c1C(=O)O | -13% | -24% | 7% | 7 | 5%
COc1ccc2nc(NC(=O)c3ccc(-n4nc(C)cc4C)cc3)sc2c1 | -7% | -12% | -10% | -106* | -19%
Cc1ccc(Cn2c(C)c(CNCc3ccccc3F)c(C(=O)O)c2C)cc1 | . | -23% | 20% | 3 | .
CC(C(=O)N(C)C1CCS(=O)(=O)C1)N1C(=O)/C(=C/c2ccco2)SC1=S (stereo not drawn) | 0% | -12% | -10% | -93* | -21%
CCOc1ccccc1NC(=O)CSC1=NN2CCCC(=O)N=C2S1 | -10% | -13% | 0% | -80* | -25%
